Activity calls are given as the source filed them. How the source made its calls: active means hit-call score of the fitted dose curve at least 0.9, where 1 is the maximum; inactive means score below 0.9.

The assay in a line: ATG_CMV_CIS: Attagene CIS-FACTORIAL HepG2 Assay for human CMV (Internal Marker) (AID 2282928).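 Further: endpoint acts as a background internal control marker rather than a target.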 Particulars: HepG2 CMV promoter reporter, transcription factor profiling; actives raise or lower the signal. How it is done: ATG_CIS is a cell-based, multiplexed-readout assay that uses HepG2, a human liver cell line, with measurements taken at 24 hours after chemical dosing in a 24-well plate.ATG_CMV_CIS is one of 52 assay component(s) measured or calculated from the ATG_CIS assay. It is designed to make measurements of mRNA induction, a form of inducible reporter, as detected with fluorescence intensity signals by Reverse transcription polymerase chain reaction (RT-PCR) and Capillary electrophoresis technology.Data from the assay component ATG_CMV_CIS was analyzed into 1 assay endpoint. This assay endpoint, ATG_CMV_CIS, was analyzed with bidirectional fitting relative to DMSO as the negative control and baseline of activity. Using a type of inducible reporter, measures of mRNA for gain or loss-of-signal activity can be used to understand the background control at the transcription factor-level as they relate to the gene . Furthermore, this assay endpoint can be referred to as a secondary readout, because this assay has produced multiple assay endpoints where this one serves a background control function. To generalize the intended target to other relatable targets, this assay endpoint is annotated to the background measurement intended target family, where the subfamily is internal marker.
Human liver HepG2 cells are transiently transfected with multiple reporter transcription units (MRTUs) in 6-well plates using FuGene 6 reagent (Roche; 3 ml FuGene/1 mg DNA). The MRTU constructs are regulated by a cis-regulating element (promoter). […] A major difference between the CIS and TRANS system is that in CIS activities of endogenous TFs are measured, whereas the TRANS assay evaluates changes in activities of exogenous, chimeric NR-Gal4 proteins. […] At the end of 24 hour incubation, total RNA was isolated using TriZol reagent (Invitrogen). The isolated RNA is then reverse-transcribed using oligo(dT) primer and Mo-MLV reverse transcriptase (Invitrogen) with DNAse I (Ambion) treatment for 30 min. The one-tenth of the produced cDNA was amplified by PCR using Taq DNA polymerase (Invitrogen) and two reporter sequence-specific primers. The PCR products were fluorescently labeled by primer extension with 6-arboxyfluorescein (6-FAM) 5'-labeled reporter sequence-specific primer (2 min at 95 C, 20 s at 68 C and 10 min at 72 C) and these products were digested with 5U of HpaI (New England Biolabs) for 2h at 37 C. The fragments were purified using Qiaquick PCR columns (Qiagen), analyzed on an ABI 3130xL genetic analyzer (Applied Biosystems) with peak positions identified by using a set of X-rhodamine (ROX)-labeled MapMarker1000 molecular weight standards (BioVentures). The raw capillary electrophoresis data was processed using Attagraph software (Attagene).
As for `Nc1cc2c3c(c1)C(c1ccccc1)=N[C@@H](NC(=O)c1cccnc1)C(=O)N3CC2`, the result was inactive.
Same read-out and setting: in the case of `Oc1ccc(I)cc1` it was “inactive”.
For `CCCCC(CC)COP(=O)(Oc1ccccc1)Oc1ccccc1` (stereo not given), the AC50 (as a rule, the concentration giving half of the maximal activity seen) is 35.4 µM (active).
For `ClC(Cl)c1ccccc1`, the result was inactive.
As for `OCC(F)(F)OC(F)(F)C(F)(F)OC(F)(F)C(F)(F)OC(F)(F)F`, the molecule was called inactive.
On to `COCCOCCO`, for which the molecule was classed as inactive.
As to `CO/N=C(/C(=O)OC)c1ccccc1COc1ccccc1C`, the AC50 is 23.2 µM (active).
In the case of `Cc1ccc(O)cc1C`, the call was inactive.
As for `CCOP(=S)(OCC)SCn1nnc2ccccc2c1=O`, the molecule was called inactive.
On the same count and under the same terms, as for `CCCCOCC1CO1` (stereo not given), the entry is “inactive”; as for `O=S(=O)(c1ccc(O)cc1)c1ccc(O)cc1`, “inactive”.
The same measure, in the same setting: in the case of `Nc1ccc(Sc2ccc(N)cc2)cc1` it was “inactive”; in that of `c1ccc(OP(Oc2ccccc2)Oc2ccccc2)cc1`, “inactive”; in that of `O=C(O)C=CC(F)(C(F)(F)F)C(F)(F)F`, “inactive”.
On the same count and under the same terms, as for `FC(F)(F)C(F)(C(F)(F)F)C(F)(F)C(F)(F)CC1CO1` (stereo not given), the entry is “inactive”; as for `COP(=O)(CCC(=O)NCO)OC`, “inactive”; as for `COC(N)=O`, “inactive”.
As to `O=[N+]([O-])c1cc(Cl)ccc1Cl`, the molecule was classed as inactive.
On the same count and under the same terms, as for `Cn1[nH]nnc1=S`, the entry is “inactive”; as for `CCN(CC)c1ccccc1`, “inactive”; as for `Cc1ccc(C(=O)Cl)cc1`, “inactive”.
For `CCOC(=O)c1ccccc1N`, the result was inactive.
On the same count and under the same terms, as for `O=P(OCC(Br)CBr)(OCC(Br)CBr)OCC(Br)CBr` (stereo not given), the entry is “inactive”.
Turning to `CC(C)Nc1ccc(Nc2ccccc2)cc1`, the AC50 is 60 µM (active).
On to `O=C(O)C(F)(F)C(F)(F)C(=O)O`, for which the outcome was inactive.
On the same count and under the same terms, as for `N#Cc1cc([N+](=O)[O-])ccc1N`, the entry is “inactive”; as for `Oc1ccccc1Br`, “inactive”.
Same read-out and setting: in the case of `CCOP(=S)(OCC)SCSCC` it was “inactive”.
On to `Cc1c([N+](=O)[O-])cc2c(c1[N+](=O)[O-])C(C)(C)CC2(C)C`, for which the AC50 was 100 µM (active).
Consider `CCCCCCCc1ccc(O)cc1`, for which the outcome was inactive.
Regarding `COP(N)(=S)OC`, the result was inactive.
Turning to `COP(=O)(O)OC`, the molecule was called inactive.
The same measure, in the same setting: in the case of `O=C(O)C1C(C(=O)O)C2(Cl)C(Cl)=C(Cl)C1(Cl)C2(Cl)Cl` (stereo not given) it was “inactive”; in that of `CCOP(=S)(OCC)SCS(=O)(=O)CC`, “inactive”.
On the same count and under the same terms, as for `O=NN1CCCC1`, the entry is “inactive”; as for `O=c1ssc(Cl)c1Cl`, “inactive”.
The same measure, in the same setting: as for `NC(=O)C(F)(F)C(F)(F)F`, the entry is “inactive”.
As to `CC(=O)CCc1ccc2c(c1)OCO2`, the result was inactive.
For `CCCCOCCOP(=O)(OCCOCCCC)OCCOCCCC`, the call was inactive.
Regarding `CCOP(=S)(OCC)SCSc1ccc(Cl)cc1`, the result was inactive.

Values taken from PubChem BioAssay (EPA / NIEHS).
